PubChem BioAssay (NCATS)
“And” between values parts separate entries of the source, which are not always exact repeats. Equal values may be shown once. Inconclusive results are not listed. The source made the active and inactive calls. The call rests on the fitted dose curve; in most records, active means well fitted curve in the direction sought with a large enough effect; inconclusive means small, poorly fitted or top-dose-only effect, or another doubt; inactive means no such curve, though single readings can be large; an effect the other way counts as inactive or inconclusive.

Target: Cytochrome P450 3A4 (Homo sapiens) (UniProt P08684)
Sequence (P08684 whole entry, looked up): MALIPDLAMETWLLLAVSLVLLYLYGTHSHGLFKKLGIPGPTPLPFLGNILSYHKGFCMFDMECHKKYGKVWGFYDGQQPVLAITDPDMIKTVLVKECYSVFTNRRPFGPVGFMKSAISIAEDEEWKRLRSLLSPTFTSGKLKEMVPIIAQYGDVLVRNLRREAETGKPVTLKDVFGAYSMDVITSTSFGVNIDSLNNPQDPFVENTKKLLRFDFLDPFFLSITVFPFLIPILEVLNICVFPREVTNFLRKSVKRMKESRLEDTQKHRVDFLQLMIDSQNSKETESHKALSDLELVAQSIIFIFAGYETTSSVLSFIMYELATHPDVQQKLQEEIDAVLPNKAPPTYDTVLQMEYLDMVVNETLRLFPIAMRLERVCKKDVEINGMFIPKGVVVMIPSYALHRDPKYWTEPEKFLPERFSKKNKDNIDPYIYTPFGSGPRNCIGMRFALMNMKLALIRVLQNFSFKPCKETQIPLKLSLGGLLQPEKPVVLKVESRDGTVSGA
Assay: qHTS Assay for Inhibitors and Substrates of Cytochrome P450 3A4 (AID 884); further: nearly all actives have a fitted effect of over 50% in size; further: potency means the concentration at half of the fitted maximal effect; on activity change, negative = inhibition: on the % scale 0 is the no-effect control and ±100 the full control effect
Settings: recombinant CYP3A4, Luciferin-PPXE luminescence; series mostly up to 57.1 µM; activity change, negative = inhibition: at the top concentration
Procedure, shortened: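 20 nM human CYP3A4 with 25 uM Luciferin-PPXE (at KM) in 200 mM KPO4, preincubated 10 min with compound; NADPH regeneration started a 60 min RT reaction. Luciferin detected by luminescence, normalized to 57 uM ketoconazole as full inhibition.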

Row | SMILES | Potency | activity change, negative = inhibition
1 | NC(=O)c1cc([N+](=O)[O-])cc([N+](=O)[O-])c1 | 7.94 µM (active) | 
2 | NC(=O)CS(=O)C(c1ccccc1)c1ccccc1 (centres undefined) |  | 2.33% (inactive)
3 | CCCCCCNC(=O)n1cc(F)c(=O)[nH]c1=O | 20 µM (active) | 
4 | O=c1[nH]oc2c1CCNC2 |  | -10.7% (inactive)
5 | O=C1c2ccccc2C(=O)c2ccccc21 |  | -8.37% (inactive)
6 | CCC1(CC)C(=O)C=CNC1=O |  | -8.61% (inactive)
7 | CC(C)(C)NCC(O)c1ccccc1Cl (centres undefined) |  | -1.7% (inactive)
8 | c1ccc2c(c1)sc1ccccc12 |  | -7.2% (inactive)
9 | CNC(C)(C)Cc1ccccc1 |  | -6.01% (inactive)
10 | CC(NC(C)(C)C)C(=O)c1cccc(Cl)c1 (centres undefined) |  | -8.73% (inactive)

Target: Cytochrome P450 3A4 (Homo sapiens) (UniProt P08684)
Assay: qHTS Assay for Activators of Cytochrome P450 3A4 (AID 885); further: nearly all actives have a fitted effect of over 65% in size
Settings: recombinant CYP3A4, Luciferin-PPXE luminescence, 60 min; series mostly up to 57.1 µM; activity change, positive = activation: at the top concentration
Procedure, shortened: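 20nM CYP3A4 + 25uM Luciferin-PPXE (=KM), 200mM KPO4; cpd 10 min RT; NADPH regen, 60 min RT; stop w/ detection buffer, 20 min; luminescence. Normalized to 57 uM ketoconazole.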

Row | SMILES | activity change, positive = activation
11 | NC(=O)c1cc([N+](=O)[O-])cc([N+](=O)[O-])c1 | -63.4% (inactive)
12 | CCCCCCNC(=O)n1cc(F)c(=O)[nH]c1=O | -65.6% (inactive)
13 | Nc1ccc(O)cc1 | -51.2% (inactive)
14 | C=CCc1ccc(O)c(OC)c1 | -45.5% (inactive)
15 | O=C(CCCN1CCC2(CC1)C(=O)NCN2c1ccccc1)c1ccc(F)cc1 | -32.8% [at 25.6 µM] (inactive)
16 | CCOP(=S)(OCC)Oc1ccc2c(C)c(Cl)c(=O)oc2c1 | -76.1% (inactive)
17 | CCC1(c2ccc(N)cc2)CCC(=O)NC1=O (centres undefined) | -53.3% (inactive)

Target: Cytochrome P450 2D6 (Homo sapiens) (UniProt P10635)
Sequence (P10635 whole entry, looked up): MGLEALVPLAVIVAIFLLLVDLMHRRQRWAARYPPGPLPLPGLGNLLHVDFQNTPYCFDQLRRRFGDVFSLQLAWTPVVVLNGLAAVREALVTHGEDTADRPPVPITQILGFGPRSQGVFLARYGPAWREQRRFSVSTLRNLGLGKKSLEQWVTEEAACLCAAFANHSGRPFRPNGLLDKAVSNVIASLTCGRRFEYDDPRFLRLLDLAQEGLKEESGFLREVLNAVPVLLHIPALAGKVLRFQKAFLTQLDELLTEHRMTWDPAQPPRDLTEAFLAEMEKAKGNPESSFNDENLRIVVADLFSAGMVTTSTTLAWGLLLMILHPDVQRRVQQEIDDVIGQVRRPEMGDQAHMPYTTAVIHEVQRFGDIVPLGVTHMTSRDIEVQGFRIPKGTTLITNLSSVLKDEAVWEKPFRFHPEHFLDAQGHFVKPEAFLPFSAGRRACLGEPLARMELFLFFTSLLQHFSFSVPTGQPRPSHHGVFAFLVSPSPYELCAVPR
Assay: qHTS Assay for Inhibitors and Substrates of Cytochrome P450 2D6 (AID 891); further: potency means the concentration at half of the fitted maximal effect; nearly all actives have a fitted effect of over 60% in size
Settings: recombinant CYP2D6, luciferin-ME EGE luminescence; series mostly up to 57.1 µM; activity change, negative = inhibition: at the top concentration
Procedure, shortened: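 Human CYP2D6 (5 nM) with 30 uM Luciferin-ME EGE (at Km) in 100 mM KPO4, compound preincubated 10 min, then NADPH regeneration system for 60 min at room temperature. Luciferin read by luminescence; normalized to 1.43 uM quinidine.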

Row | SMILES | Potency
18 | COc1ccc2c(c1)C13CCCC[C@@H]1C(C2)N(C)CC3 (some centres undefined) | 3.98 µM (active)
19 | O=C(CCCN1CCC2(CC1)C(=O)NCN2c1ccccc1)c1ccc(F)cc1 | 2.51 µM (active) and 1.58 µM (active)
20 | C=CCN1C[C@H](C)N([C@H](c2ccc(C(=O)N(CC)CC)cc2)c2cccc(OC)c2)C[C@H]1C | 1.58 µM (active)
21 | COc1c2c(cc3c1OCO3)CCN(C)C2 | 3.98 µM (active)

Target: Cytochrome P450 2C19 (Homo sapiens) (UniProt P33261)
Sequence (P33261 whole entry, looked up): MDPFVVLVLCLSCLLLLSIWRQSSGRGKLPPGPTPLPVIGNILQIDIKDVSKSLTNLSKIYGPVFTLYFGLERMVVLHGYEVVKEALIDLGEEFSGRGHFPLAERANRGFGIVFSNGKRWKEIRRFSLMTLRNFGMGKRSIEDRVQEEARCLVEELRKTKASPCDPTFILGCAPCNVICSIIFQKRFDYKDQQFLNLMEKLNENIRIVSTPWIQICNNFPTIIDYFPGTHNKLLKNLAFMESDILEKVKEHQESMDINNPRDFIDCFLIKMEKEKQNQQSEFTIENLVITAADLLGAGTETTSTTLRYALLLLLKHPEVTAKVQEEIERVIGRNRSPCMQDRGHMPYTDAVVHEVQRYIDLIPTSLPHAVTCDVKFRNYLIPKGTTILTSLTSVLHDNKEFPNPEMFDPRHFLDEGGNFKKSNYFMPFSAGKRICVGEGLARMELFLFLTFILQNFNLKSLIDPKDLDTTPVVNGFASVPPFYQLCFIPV
Assay: qHTS Assay for Inhibitors and Substrates of Cytochrome P450 2C19 (AID 899); further: nearly all actives have a fitted effect of over 60% in size; further: potency means the concentration at half of the fitted maximal effect; on activity, negative = inhibition: on the % scale 0 is the no-effect control and ±100 the full control effect
Settings: recombinant CYP2C19, luciferin-H EGE luminescence; series mostly up to 57.1 µM; activity, negative = inhibition: at the top concentration
Procedure, shortened: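 5 nM human CYP2C19 with 10uM Luciferin-H EGE (at KM) in 50mM KPO4, compound preincubated 10 min at 37C, then NADPH regeneration for 60 min at 37C. Luciferin read by luminescence after detection reagent; normalized to 57uM ketoconazole as full inhibition.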

Row | SMILES | activity, negative = inhibition | Potency
22 | Cn1c(=O)c2[nH]cnc2n(C)c1=O | 69.1% [at 25.6 µM] (inactive) | 
23 | O=C(CCCN1CCC2(CC1)C(=O)NCN2c1ccccc1)c1ccc(F)cc1 |  | 6.31 µM (active)
24 | Cc1ncsc1CCCl |  | 7.94 µM (active)
